In the library only some 3.7% were active in any assay of this set; here they are far more common.
ATXN2 expr inh: Primary qHTS for Inhibitors of ATXN expression. HEK-293 ATXN2-luciferase reporter, luminescence, 24 h. Potency, µM (titrated, usually from 57 µM), for the others: at the top dose activity change, negative = inhibition, actives largely listed as inhibitors. 360,000 tested, 0.72% active; further: on the % scale 0 is the no-effect control and ±100 the full control effect; nearly all actives have a fitted effect of over 55% in size
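ATXN2-luciferase reporter cells (luciferase flanked by upstream and downstream ATXN2 gene portions) were treated 24 h at 37 °C with compounds at up to 57 uM. SteadyGlo luminescence gave expression; GF-AFC fluorescence gave viability.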
HepG2 tox: qHTS for Inhibitors of TGF-b: Cytotox Counterscreen; HepG2 CAGA-GFP viability, ATP luminescence, 18 h; Potency, µM (highest dose often 46.1 µM), for the others: at the top dose activity change, negative = cytotoxicity, usual class: cytotoxic; 410,000 tested, 0.76% active
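CellTiter-Glo luminescence gave cytotoxicity after 18 hours at 37 degrees C. The cells were HepG2 CAGA-GFP in 1% FBS DMEM, stimulated with 500 pg/mL TGF-beta after compound addition. %Activity was normalised to no-cell wells (complete cell-killing) and DMSO (no toxicity), and curves were fitted and classified.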
GLP1R ag: qHTS of GLP-1 Receptor Agonists; Glucagon-like peptide 1 receptor (Homo sapiens), P43220; HEK293 GLP-1R CRE-luciferase, luminescence, 4-6 h; cells express a hypersensitive GLP-1R form; Potency, µM (series often up to 45.6 µM), for the others: at the top dose activation, hits mostly activators; 380,000 tested, 0.007% active; AID 624172, 2012; further: % of control where 0% means no effect
Target sequence (P43220 whole entry, looked up): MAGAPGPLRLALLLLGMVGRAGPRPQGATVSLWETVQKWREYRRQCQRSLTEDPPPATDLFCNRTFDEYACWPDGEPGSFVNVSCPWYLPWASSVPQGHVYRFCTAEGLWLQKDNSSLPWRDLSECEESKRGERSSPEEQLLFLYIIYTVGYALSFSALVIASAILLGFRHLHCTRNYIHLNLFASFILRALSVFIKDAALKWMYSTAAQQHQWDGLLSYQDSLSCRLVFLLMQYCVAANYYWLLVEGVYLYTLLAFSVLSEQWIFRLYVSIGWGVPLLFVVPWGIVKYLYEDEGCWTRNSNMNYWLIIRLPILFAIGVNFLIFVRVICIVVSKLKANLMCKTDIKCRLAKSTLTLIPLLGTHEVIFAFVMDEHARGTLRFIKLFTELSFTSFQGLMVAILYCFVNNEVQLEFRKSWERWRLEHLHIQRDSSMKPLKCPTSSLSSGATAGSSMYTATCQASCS
GLP-1R inv ag: qHTS of GLP-1 Receptor Inverse Agonists (Inhibition Mode); 410,000 tested, 1.6% active; AID 624417, 2012; HEK293 GLP-1R CRE-luciferase, luminescence, 24 h; GLP-1R form is constitutively active; Potency, µM (series often up to 38.3 µM), for the others: at the top dose activity change, negative = inhibition, most hits filed as inhibitors; further: on the % scale 0 is the no-effect control and ±100 the full control effect; nearly all actives have a fitted effect of over 55% in size
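Cells are plated, allowed 12 hours at 37 deg C, then treated with compounds for 24 hr before luciferase detection reagent is added and luminescence is read after 12 min at room temperature. The HEK293 line carries constitutively active GLP-1R with a cAMP-responsive reporter.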
TGFb SMAD3 inh: qHTS for Inhibitors of TGF-b; Potency, µM (highest dose often 46.1 µM), for the others: top-dose activity, negative = inhibition, usual class: inhibitors; AID 588855, 2011; 410,000 tested, 1.2% active; HepG2 CAGA-GFP TGF-b/SMAD3 reporter, GFP fluorescence, 18 h; TGF-beta stimulated, 500 pg/mL final; further: on the % scale 0 is the no-effect control and ±100 the full control effect; nearly all actives have a fitted effect of over 65% in size
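First, reporter cells (HEPG2 CAGA-GFP) rested 2 h at 37 degrees C. Next, compounds were pinned in and TGF-beta added to 500 pg/mL final. After 18 h, GFP was imaged per cell and summed per well.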
S2 tox: Viability Counterscreen for Primary qHTS for Inhibitors of ATXN expression; S2 cells (HEK-293 line with an ATXN2-luciferase reporter) viability, CellTiter-Fluor protease fluorescence, 24 h; Potency, µM (series often up to 56.7 µM), actives largely listed as cytotoxic; 400,000 tested, 0.49% active; AID 651635, 2014; further: nearly all actives have a fitted effect of over 40% in size
The depositor's hits bear a star; i = inactive; ? = inconclusive; · = not tested or not shown; ! = not confirmed by another sample. The call rests on the fitted dose curve; in most records, active means well fitted curve in the direction sought with a large enough effect; inconclusive means small, poorly fitted or top-dose-only effect, or another doubt; inactive means no such curve, though single readings can be large; an effect the other way counts as inactive or inconclusive. Potency means the concentration at half of the fitted maximal effect.

SMILES	ATXN2 expr inh	HepG2 tox	GLP1R ag	GLP-1R inv ag	TGFb SMAD3 inh	S2 tox
CCC1CN(CC(=O)NC(C)CO)Cc2cc(OC)ccc2O1 (stereo not drawn)	·	·	·	·	·	i
Cc1cc(C(=O)CCl)c(C)n1-c1cccc([N+](=O)[O-])c1	?	-95%	0%	?	?	25µM*
COc1nc(C)cnc1NS(=O)(=O)c1cccnc1-c1ccc(-c2nnco2)cc1	-7%	·	·	·	·	·
O=C(O)c1cc(O)c2c(c1)[C@@H]([C@H]1c3cc(C(=O)O)cc(O)c3C(=O)c3c(O[C@@H]4O[C@H](CO)[C@@H](O)[C@H](O)[C@H]4O)cccc31)c1cccc(OC3O[C@H](CO)[C@@H](O)[C@H](O)[C@H]3O)c1C2=O (stereo partly drawn)	0%	-39%	-12%	-15%	11µM*	?
Fc1ccccc1-n1ncc2c1ncn1nc(COc3ccc(Cl)cc3)nc21	·	6%	·	7%	·	·
COc1ccc([C@H]2C[C@H](O)[C@@H](n3cc(C4CC4)nn3)CN2CC2CCCCC2)cc1	-3%	2%	6%	?	2%	i
COc1ccc2cc(C=O)ccc2c1	12%	·	·	·	·	i
CCOC(=O)c1ccc(NC(=S)N(CCN2CCCCCC2)Cc2ccco2)cc1	-23%	-26%	8%	6.3µM*	-9%	i
CCCSc1nc(C)cc(C)c1S(=O)(=O)c1ccccc1C	-14%	-3%	11%	8.9µM*	-13%	i
CC(=O)c1cccc(-c2ccnc3c2CC(C(=O)Nc2ccc(Cl)c(C(F)(F)F)c2)O3)c1 (stereo not drawn)	0%	-23%	1%	?	13µM*	?
CS(=O)(=O)c1ncc(Cl)c(C(=O)Nc2ccc3ccccc3c2)n1	?	5.6µM*	-9%	?	5µM*	20µM*
COc1ccc(Cc2c(-c3cccc(Cl)c3)nc3cc(C)c(Br)c(C)n23)c(C)c1	6%	·	-1%	8.9µM*	·	i
CC(C)C[C@H](NC(=O)CNC(=O)c1cc(Cl)ccc1Cl)B(O)O	0.31µM*	·	·	·	·	·
COc1cccc(/C=N/NC(=O)c2nc(-c3ccccc3)cc(-c3ccccc3)n2)c1O	10µM*	-31%	-16%	25%	-21%	i
Cc1cc(C(=O)N[C@H](c2ccccc2)[C@@]2(C)C[C@@H]2[C@@H](C)C(=O)Nc2ccc3ccccc3c2)n(C)n1	-1%	-37%	11%	10µM*	?	?
Cc1cc(C)c2c(n1)SCCN2C(=O)Nc1ccc(C(=O)Nc2ccc(C(C)C)cc2)cc1	·	-12%	·	22%	?	·
O=C(O)CCCCC(CCSCc1ccccc1)SCc1ccccc1 (stereo not drawn)	16%	·	·	·	·	·
CC1CCCN(CCCNC(=O)c2ccc3c(c2)N(Cc2ccc(Cl)cc2)C(=O)c2ccccc2S3(=O)=O)C1 (stereo not drawn)	·	20µM*	·	?	?	·
C=CCSc1nc2ccccc2n1C(=O)/C=C/c1cc(OC)c(OC)c(OC)c1	10µM*	11µM*	-13%	0%	?	3.5µM*
COc1cc(Cl)c(CN2CCOc3ccc(CN4CCCCC4CO)cc3C2)cc1OC (stereo not drawn)	·	·	·	·	·	i
c1ccc(CNCCC(Cc2ccccc2)c2ccco2)cc1 (stereo not drawn)	-4%	1%	-6%	8.9µM*	20µM*	i
COc1ccc(CNC(=O)CC(c2ccc(OC)c(OC)c2)N2Cc3ccccc3C2=O)cc1 (stereo not drawn)	-2%	-11%	5%	9%	8%	i
CCCNC(=O)c1c(CSc2ccc(Cl)cc2)noc1C(=O)NCc1ccccc1	?	0%	2%	5µM*	-2%	i
Nc1c(Br)cc(/C=C/c2ccnc3ccccc23)cc1Br	·	-27%	·	·	?	·

Assay outcomes as filed in PubChem.
